Screening data as filed in PubChem.
CHT PAM: allosterically activates the human high affinity choline transporter; Q9GZV3; CHT-expressing cells, membrane potential dye, choline EC20; stronger effect = higher value; LV-AA mutant CHT in HEK293 cells; B-score at 10 µM; actives 0.49% (n = 310,000); AID 488977;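 active = initial fluorescence not abnormally high and integrated response B-score, plate-corrected, over 3 SD above library mean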
CHT block: inhibits the human high affinity choline transporter. Q9GZV3. CHT-expressing cells, membrane potential dye, choline response; stronger effect = lower value. B-score at 10 µM. actives 0.86% (n = 310,000);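 active = B-score over 3 SD under the library average, and starting fluorescence ratio not unusually high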;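 note: choline stimulus applied at its EC90 after an EC20 pre-addition; B-score computed on integrated fluorescence ratio after choline addition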
ANO1 block: inhibitors of mouse TMEM16A calcium-activated chloride channel. Q8BHY3. HEK293 TMEM16A/YFP iodide influx fluorescence, ionomycin. normalized B-score (activity score, 25-100; higher = stronger inhibition) at 10 µM. actives 1.2% (n = 310,000);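 active = ratio plate-corrected score three or more library SD toward inhibition, starting fluorescence score within five deviations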;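 note: score derived from kinetic fluorescence span divided by baseline fluorescence per well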
ANO1 activ: mouse TMEM16A channel activation, primary screen; actives 0.3% (n = 340,000); B-score at 10 µM; Q8BHY3; HEK293 TMEM16A/YFP-H148Q/I152L, iodide quench fluorescence; stronger effect = lower value; AID 623877;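 active = fluorescence-ratio B-score plate-corrected deviation score at least 3 library SD below zero, with starting fluorescence score within 5 deviations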;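 note: channel opened by trigger with iodide after compound preincubation; score built on the fluorescence ratio of max minus min over baseline; more negative score means more quench and so TMEM16A activation or potentiation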
TMEM16A reconf: re-confirmation of mouse TMEM16A chloride channel inhibitors; shares compounds with ANO1 block; HEK293 TMEM16A/YFP-H148Q, iodide quench fluorescence; ionomycin added to raise cell calcium; inhibition, % at 10 µM; actives 39% (n = 2,300); AID 652189;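 active = mean duplicate percent inhibition, scaled so buffer wells are 0 and the reference blocker 100, over three buffer SD above buffer mean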
HEK293 Ca mobil: counter-screen for TMEM16A inhibitors: effect on calcium mobilization; shares compounds with ANO1 block; TMEM16A/YFP HEK293, Fluo4 calcium mobilization; calcium response (% of ionomycin), % at 10 µM; actives 2% (n = 2,300); AID 652231;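 active = duplicate-averaged calcium signal over 20% of the ionomycin maximum, relative to buffer baseline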;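 note: each well's signal is peak minus trough fluorescence divided by its pre-addition baseline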
Parental YFP cnt: parental YFP-HEK293 iodide quench counter-screen activity. shares compounds with ANO1 block. ionomycin. YFP ratio F(max-min)/F0 at 10 µM. 2,300 tested, under 10 active. AID 652233;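 active = yellow fluorescent protein signal ratio exceeding the buffer control mean by over 5 SD of those controls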;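 note: ratio is mean of duplicate wells from kinetic YFP trace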
ClC-1 rat inh: blocks the rat ClC-1 voltage-dependent chloride channel; shares compounds with ANO1 block; CHO ClC-1-YFP, iodide influx fluorescence quench; iodide control reads 0, buffer control 100; ratio percent, % at 10 µM; 2,300 tested, under 10 active; AID 652236;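 active = duplicate-mean ratio percent above the mean of iodide-only control wells, which defines zero, plus 5 of their SD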;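 note: higher percent means stronger block of ClC-1 iodide influx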
Of the large screens only hits and unclear results are named; the others gave an inactive call (follow-up assays come after a bar, where shown). Compounds with a hit are over-represented: about 2.4% of the library has one in this group of screens.

Cc1cc(C)n2nc(C(=O)Nc3nnc(C4CC4)s3)nc2n1	none
CCOc1ccc(C(=O)C(C)OC(=O)C2CCN(c3ccc(C(F)(F)F)cn3)CC2)cc1 (stereo unspecified)	ANO1 block 25 | TMEM16A reconf inactive | HEK293 Ca mobil inactive | Parental YFP cnt inactive | ClC-1 rat inh inactive
CCCOc1ccc(NC(=O)c2c(-c3ccccc3)noc2C)cc1	none
C=C(C)COc1ccc2c3c(c(=O)oc2c1OCC(=C)C)CCC3	ANO1 block 100 | TMEM16A reconf 17% | HEK293 Ca mobil inactive | Parental YFP cnt inactive | ClC-1 rat inh inactive
O=S(=O)(NCC(c1ccco1)N1CCc2ccccc2C1)c1ccc(Br)cc1 (stereo unspecified)	ANO1 block 25 | TMEM16A reconf inactive | HEK293 Ca mobil inactive | Parental YFP cnt inactive | ClC-1 rat inh inactive
O=C(O)c1ccc(N=NNc2cccc([N+](=O)[O-])c2)cc1	none
COc1ccc(NC(=O)c2sc3ncn(CC(=O)N4CCN(c5ccccn5)CC4)c(=O)c3c2C)c(OC)c1	ANO1 block 25 | TMEM16A reconf inactive | HEK293 Ca mobil inactive | Parental YFP cnt inactive | ClC-1 rat inh inactive
CC(C)(C)c1ccc(N/N=C(\C#N)S(=O)(=O)C(C)(C)C)cc1	none
CCOC(=O)/C=c1\s/c(=C\c2ccc3cc(OC)ccc3c2)c(=O)n1CC(=O)NCc1ccc2c(c1)OCO2	none | TMEM16A reconf 31.0% | HEK293 Ca mobil inactive | Parental YFP cnt inactive | ClC-1 rat inh inactive
CC(C)(C)OC(=O)NCCC(=O)N/N=C/c1cccc2nccnc12	none
CCCCNC(=O)c1ccc(N2CCOCC2)c(NS(=O)(=O)c2ccc(OC)cc2)c1	none
CC(=O)c1ccc(NC(=O)Cn2cnc(S(=O)(=O)N3CCC(C)CC3)c2)cc1	none
CCCCCn1c(SCC(=O)OC)nc2c1c(=O)[nH]c(=O)n2C	none
COc1ccc2c(c1OC)C(=O)N1C2SC[C@H]1C(=O)NC1CCCCC1 (stereo partly specified)	none
CCN(C(=O)CSc1nc(C)c(C)c(C)n1)C1CCS(=O)(=O)C1 (stereo unspecified)	none (no result: CHT PAM, CHT block, ANO1 block)
CC(C)CCN(C(=O)CNC(=O)c1ccco1)C(C(=O)NC1CCCCC1)c1ccco1 (stereo unspecified)	ANO1 block 25 (no result: ANO1 activ) | TMEM16A reconf 19% | HEK293 Ca mobil inactive | Parental YFP cnt inactive | ClC-1 rat inh inactive
COC(=O)c1ccc(-c2noc(CN(C)Cc3ccncc3C)n2)cc1	ANO1 block 25 | TMEM16A reconf inactive | HEK293 Ca mobil inactive | Parental YFP cnt inactive | ClC-1 rat inh inactive
O=C(NCCCN1CCOCC1)/C(=C/c1cccs1)NC(=O)c1ccccc1	none
COc1ccc(CC(NC(C)=O)C(=O)NC2CCN(C(=O)c3cc(OC)c(OC)c(OC)c3)CC2)cc1 (stereo unspecified)	none
Cc1ccc(-c2ccc(S(=O)(=O)N3CCN(C)CC3)cc2)cc1	ANO1 block 100 | TMEM16A reconf inactive | HEK293 Ca mobil inactive | Parental YFP cnt inactive | ClC-1 rat inh inactive
CC1=CC(C)(C)N2C(=O)C3(SCC(=O)N3c3ccc(F)cc3)c3cc(C)cc1c32 (stereo unspecified)	ANO1 block 100 | TMEM16A reconf 20.0% | HEK293 Ca mobil inactive | Parental YFP cnt inactive | ClC-1 rat inh inactive
COc1ccccc1C1C(C(=O)c2cc3ccccc3o2)=C(O)C(=O)N1c1cc(C)on1 (stereo unspecified)	none
Cc1csc(SCC(=O)Nc2nc(-c3ccccc3)cs2)n1	ANO1 block 100 | TMEM16A reconf inactive | HEK293 Ca mobil inactive | Parental YFP cnt inactive | ClC-1 rat inh inactive
CCc1cc(CN2CCOCC2)c(NC(=O)c2ccccc2)s1	none
CC(C)N(Cc1ccccc1)C(=O)COC(=O)C1CCN(c2ccc(C(F)(F)F)cn2)CC1	none (no result: CHT PAM, CHT block, ANO1 block)
CCc1ccc(C(=O)OCC(=O)c2c(N)n(CC(C)C)c(=O)n(C)c2=O)cc1	ANO1 block 25 | TMEM16A reconf inactive | HEK293 Ca mobil inactive | Parental YFP cnt inactive | ClC-1 rat inh inactive
O=C(CSC1=NCCS1)Nc1ccnc2ccccc12	ANO1 block 100 | TMEM16A reconf 18% | HEK293 Ca mobil inactive | Parental YFP cnt inactive | ClC-1 rat inh inactive
Cc1ccc2[nH]c3c(N4CCc5ccccc5C4)ncnc3c2c1	ANO1 block 25 | TMEM16A reconf 30% | HEK293 Ca mobil inactive | Parental YFP cnt inactive | ClC-1 rat inh inactive
O=C(Nc1cccc(S(=O)(=O)Nc2ccccc2F)c1)c1ccc2ccccc2n1	ANO1 block 100 | TMEM16A reconf inactive | HEK293 Ca mobil inactive | Parental YFP cnt inactive | ClC-1 rat inh inactive
O=C1CC(C(=O)Nc2ccccc2)N=C(N2CCCCC2)N1 (stereo unspecified)	none | TMEM16A reconf inactive | HEK293 Ca mobil inactive | Parental YFP cnt inactive | ClC-1 rat inh inactive
CN1c2ccccc2C(O)=C(C(=S)Nc2ccc(Cl)cc2)S1(=O)=O	ANO1 block 100 | TMEM16A reconf 20% | HEK293 Ca mobil inactive | Parental YFP cnt inactive | ClC-1 rat inh inactive
O=C(CN1CCC(c2nc3ccccc3[nH]2)CC1)Nc1ccc2c(c1)OCO2	ANO1 block 100 | TMEM16A reconf inactive | HEK293 Ca mobil inactive | Parental YFP cnt inactive | ClC-1 rat inh inactive
Cc1ccc(CN(C(=O)C(F)(F)F)C(C(=O)NC2CCCCC2)c2ccco2)cc1 (stereo unspecified)	none
COc1ccc2c(c1)CC[C@@H]1[C@@H]2CC[C@]2(C)[C@@H](C(=O)O)C[C@@H]12	none
CCc1nc2ccc(C(=O)NC3CCC(C)CC3)cc2nc1CC (stereo unspecified)	none
CCOC(=O)C1=C(c2ccccc2)NC(=O)NC1c1ccc(O)c(OCC)c1 (stereo unspecified)	none
C/C=C1\COC(C(=O)NCc2cccc(OC)c2OC)(C(F)(F)F)C=C1C=C1CCCCC1 (stereo unspecified)	ANO1 block 25 | TMEM16A reconf inactive | HEK293 Ca mobil inactive | Parental YFP cnt inactive | ClC-1 rat inh inactive
CCCC(=O)c1cc(F)c(N2CCOCC2)cc1C	none
Cc1ccnc(Nc2nc(-c3ccc(F)cc3)cs2)c1	ANO1 block 100 | TMEM16A reconf inactive | HEK293 Ca mobil inactive | Parental YFP cnt inactive | ClC-1 rat inh inactive
CCOc1ccccc1N1CCN(CC(=O)Nc2ccccc2C(=O)NC2CC2)CC1	none (no result: CHT PAM, CHT block, ANO1 block)
CCc1ccc(N(CC(=O)NCC2CCCO2)C(=O)CCC(=O)Nc2nccs2)cc1 (stereo unspecified)	none
CCOc1ccc2c(c1)C(C)=CC(C)(C)N2S(=O)(=O)c1ccc(C)cc1	none (no result: CHT PAM, CHT block, ANO1 block)
O=C(Nc1cccc(S(=O)(=O)N2CCCCC2)c1)c1ccc(OCC2CCCO2)cc1 (stereo unspecified)	ANO1 block 25 | TMEM16A reconf inactive | HEK293 Ca mobil inactive | Parental YFP cnt inactive | ClC-1 rat inh inactive
